Laboratory results: PubChem BioAssay (NCATS)
Inconclusive results are not listed. A call without a number means that no potency is given here. The source made the active and inactive calls. Calls come from the whole dose curve; as a rule, active = well fitted curve in the direction sought with a large enough effect; inconclusive = small, poorly fitted or top-dose-only effect, or another doubt; inactive = no such curve, though single readings can be large; an effect the other way counts as inactive or inconclusive.

Experiment: Cell Viability - Renal Proximal Tubule (AID 545);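 note: cells exposed to compound for 40 hours; nearly all actives have a fitted effect of over 40% in size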
Settings: renal proximal tubule cells viability, primary cells of rat origin; series mostly up to 91.7 µM
Method in brief: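 Rat kidney proximal tubule cells, freshly isolated; 1000 cells/well, 5 hr settle, compound 40 hr 37 °C. CellTiter-Glo 20 min RT, luminescence read. AC50 by standard Hill fit.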

| Compound | Potency |
| --- | --- |
| Cc1cc(C)c(N)cc1C | inactive |
| Cc1cccc2ccccc12 | inactive |
| C=C(C)C(=O)OCC(C)C | inactive |
| O=Cc1ccc(C(=O)O)cc1 | inactive |
| CCOc1cc(OCC)c(C(C)=O)cc1OCC | inactive |
| CCCCC(CC)CNCC(CC)CCCC (configuration not stated) | inactive |
| C=CCOC(=O)COCCC(C)C | inactive |
| ICCc1ccccc1 | inactive |
| Cc1ccccc1C(N)=O | inactive |
| CNC(=O)c1ccccc1 | inactive |
| ClCCl | inactive |
| CCOc1ccc(NC(C)=O)cc1N | inactive |
| Nc1ccc(F)cc1F | inactive |
| CC(=O)c1ccc([N+](=O)[O-])cc1 | inactive |
| CCCCN(CCO)CCCC | inactive |
| BrC(Br)C(Br)Br | inactive |
| Nc1nc(CC(=O)O)cs1 | inactive |
| O=[N+]([O-])c1cc(C(F)(F)F)ccc1Cl | inactive |
| Cc1ccc(C(C)(C)C)cc1 | inactive |
| CC(C)=CCl | inactive |

| Compound | Potency |
| --- | --- |
| O=Cc1ccc(Cl)cc1 | inactive |
| NC(=O)c1cccc([N+](=O)[O-])c1 | inactive |
| C=CCn1c(=O)n(CC=C)c(=O)n(CC=C)c1=O | inactive |
| Cc1cc(C)cc([N+](=O)[O-])c1 | inactive |
| CC(=O)OC(C)C | inactive |
| CCC(=O)/C=C/C1C(C)=CCCC1(C)C (configuration not stated) | inactive |
| CC(=O)CCc1ccccc1 | inactive |
| CCCCOCCOCCOCCCC | inactive |
| Cc1cc(C(=O)O)ccc1[N+](=O)[O-] | inactive |
| Cc1cccc(C)c1O | inactive |
| O=c1[nH][nH]c(=O)c2cc([N+](=O)[O-])ccc12 | inactive |
| CC(C)CCOC(=O)/C=C/c1ccccc1 | inactive |
| NC(=O)CCCCC(N)=O | inactive |
| ON=C1CCCCC1 | inactive |
| CC(=O)Nc1ccccc1C | inactive |
| COC(=O)CS | inactive |
| Cc1ccc2cccnc2c1 | inactive |
| Cc1cccc([N+](=O)[O-])c1C(=O)O | inactive |
| CCOc1cccc(N)c1 | inactive |

Experiment: Cell Viability - Mesenchymal (AID 546);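 note: cells exposed to compound for 40 hours before reading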
Settings: mesenchymal cells viability, qHTS; series mostly up to 91.7 µM
Method in brief: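 AC50 values reflect the drop in intracellular ATP in a human kidney mesenchymal line derived from normal glomeruli. Treatment lasts 40 hr at 37 °C in complete medium, and the signal comes from CellTiter-Glo luminescence.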

| Compound | Potency |
| --- | --- |
| Cc1cc(C)c(N)cc1C | inactive |
| Cc1cccc2ccccc12 | inactive |
| C=C(C)C(=O)OCC(C)C | inactive |
| O=Cc1ccc(C(=O)O)cc1 | inactive |
| CCOc1cc(OCC)c(C(C)=O)cc1OCC | inactive |
| CCCCC(CC)CNCC(CC)CCCC (configuration not stated) | inactive |
| C=CCOC(=O)COCCC(C)C | inactive |
| ICCc1ccccc1 | inactive |
| Cc1ccccc1C(N)=O | inactive |
| CNC(=O)c1ccccc1 | inactive |
| ClCCl | inactive |
| CCOc1ccc(NC(C)=O)cc1N | inactive |
| Nc1ccc(F)cc1F | inactive |
| CC(=O)c1ccc([N+](=O)[O-])cc1 | inactive |
| CCCCN(CCO)CCCC | inactive |
| BrC(Br)C(Br)Br | inactive |
| Nc1nc(CC(=O)O)cs1 | inactive |
| O=[N+]([O-])c1cc(C(F)(F)F)ccc1Cl | inactive |
| Cc1ccc(C(C)(C)C)cc1 | inactive |
| CC(C)=CCl | inactive |

| Compound | Potency |
| --- | --- |
| O=Cc1ccc(Cl)cc1 | inactive |
| NC(=O)c1cccc([N+](=O)[O-])c1 | inactive |
| C=CCn1c(=O)n(CC=C)c(=O)n(CC=C)c1=O | inactive |
| Cc1cc(C)cc([N+](=O)[O-])c1 | inactive |
| CC(=O)OC(C)C | inactive |
| CCC(=O)/C=C/C1C(C)=CCCC1(C)C (configuration not stated) | inactive |
| CC(=O)CCc1ccccc1 | inactive |
| CCCCOCCOCCOCCCC | inactive |
| Cc1cc(C(=O)O)ccc1[N+](=O)[O-] | inactive |
| Cc1cccc(C)c1O | inactive |
| O=c1[nH][nH]c(=O)c2cc([N+](=O)[O-])ccc12 | inactive |
| CC(C)CCOC(=O)/C=C/c1ccccc1 | inactive |
| NC(=O)CCCCC(N)=O | inactive |
| ON=C1CCCCC1 | inactive |
| CC(=O)Nc1ccccc1C | inactive |
| COC(=O)CS | inactive |
| Cc1ccc2cccnc2c1 | inactive |
| Cc1cccc([N+](=O)[O-])c1C(=O)O | inactive |
| CCOc1cccc(N)c1 | inactive |

Experiment: Cellular Toxicity (caspase-3) HepG2 (AID 654);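 note: cells exposed to compound for 16 hours before reading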
Settings: HepG2 caspase-3 activation, luminescence; series mostly up to 92.2 µM
Method in brief: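 Cells plated 5 hr at 37 °C, compound added, incubated 16 hr at 37 °C. Caspase-Glo 3/7 reagent followed, 20 min at room temperature, then luminescence read. Activation scored as signal increase; AC50 from Hill fit.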

| Compound | Potency |
| --- | --- |
| Cc1cc(C)c(N)cc1C | inactive |
| Cc1cccc2ccccc12 | inactive |
| C=C(C)C(=O)OCC(C)C | inactive |
| O=Cc1ccc(C(=O)O)cc1 | inactive |
| CCOc1cc(OCC)c(C(C)=O)cc1OCC | inactive |
| CCCCC(CC)CNCC(CC)CCCC (configuration not stated) | inactive |
| C=CCOC(=O)COCCC(C)C | inactive |
| ICCc1ccccc1 | inactive |
| Cc1ccccc1C(N)=O | inactive |
| CNC(=O)c1ccccc1 | inactive |
| ClCCl | inactive |
| CCOc1ccc(NC(C)=O)cc1N | inactive |
| Nc1ccc(F)cc1F | inactive |
| CC(=O)c1ccc([N+](=O)[O-])cc1 | inactive |
| CCCCN(CCO)CCCC | inactive |
| BrC(Br)C(Br)Br | inactive |
| Nc1nc(CC(=O)O)cs1 | inactive |
| O=[N+]([O-])c1cc(C(F)(F)F)ccc1Cl | inactive |
| Cc1ccc(C(C)(C)C)cc1 | inactive |
| CC(C)=CCl | inactive |

| Compound | Potency |
| --- | --- |
| O=Cc1ccc(Cl)cc1 | inactive |
| NC(=O)c1cccc([N+](=O)[O-])c1 | inactive |
| C=CCn1c(=O)n(CC=C)c(=O)n(CC=C)c1=O | inactive |
| Cc1cc(C)cc([N+](=O)[O-])c1 | inactive |
| CC(=O)OC(C)C | inactive |
| CCC(=O)/C=C/C1C(C)=CCCC1(C)C (configuration not stated) | inactive |
| CC(=O)CCc1ccccc1 | inactive |
| CCCCOCCOCCOCCCC | inactive |
| Cc1cc(C(=O)O)ccc1[N+](=O)[O-] | inactive |
| Cc1cccc(C)c1O | inactive |
| O=c1[nH][nH]c(=O)c2cc([N+](=O)[O-])ccc12 | inactive |
| CC(C)CCOC(=O)/C=C/c1ccccc1 | inactive |
| NC(=O)CCCCC(N)=O | inactive |
| ON=C1CCCCC1 | inactive |
| CC(=O)Nc1ccccc1C | inactive |
| COC(=O)CS | inactive |
| Cc1ccc2cccnc2c1 | inactive |
| Cc1cccc([N+](=O)[O-])c1C(=O)O | inactive |
| CCOc1cccc(N)c1 | inactive |
